# Target: ICAM4
# Test: pooled miR-30 sensor sort-seq; sequence = guide strand
# Conditions: shRNA
# Note: reference of the scale not given here.
row,Sequence,sensor-assay potency score (higher = more potent)
1,TTCATAGCTAGGCACTTGCATA,-1.17
2,TTTGTAGGCGGTGATCCTGGAG,-0.0996
3,TAGCTAGGCACTTGCATAGGTA,-0.927
4,TTGTAGGCGGTGATCCTGGAGG,-1.08
5,TAGCCCACCGGGAACACTGTAG,-0.579

# Target: ICOS
# Test: as above
# Conditions: shRNA
row,Sequence,sensor-assay potency score (higher = more potent)
1,TTGTGATTCATAAATATGCAAA,-1.24
2,TAGTATGATAGTGAAATGCGGA,-0.711
3,TTGTGAAATATAAACATCTCAT,-0.925
4,TTTTGTCTTAGTGAGATCGCAG,-0.217
5,TTGACTGATACAGTCATTCTTC,0.168
6,TTTAAGAATCTTTCTAGCCAAA,-1.13
7,TAAACTACAACATAATCCCAGT,-0.438
8,TAAAATTTGTACACCTCCGTTG,-0.108
9,TACTGTACTGTACACATCCAGC,-0.859
10,TTGTGAATTATTATTCATCTTG,-0.481
11,TAAACATCTCATAATTGGCAGA,-0.689
12,TTTGTCTTAGTGAGATCGCAGA,-0.78

# Target: IDI2
# Test: as above
# Conditions: shRNA
row,Sequence,sensor-assay potency score (higher = more potent)
1,TTTCGTGTCCGACCTCTGCTGT,-0.749
2,TTTCGTTTCACTGGGATCCGGG,-0.0224
3,TAGTGATTTATACATGATGGGC,-1.3
4,TTTCTCAATGTTTTCGTTCAGA,-0.492
5,ATTCTCATCCACAACAATCAGC,-0.745
6,TAGGATGCAAGATTGAATGTGT,0.9
7,TAACCTTATCATTCTCATCCAC,-0.207
8,TTTTCTTCCAGTTCTGCTGGGT,0.298
9,TTATTTGTAAGCATATTACTGA,0.0641
10,TTGTGAAGCTCCACAAACGGGG,-0.921
11,TTGTCATGAACACAATGTCCTC,-1.35
12,TAAACGTCGAGTCACTTGGCTG,-1.26

# Target: IER5
# Test: as above
# Conditions: shRNA
row,Sequence,sensor-assay potency score (higher = more potent)
1,TATCGCAGCAGATCTGCCCGGG,-0.199
2,TAAAAATATATCTTTTCTCTAT,-0.862
3,TTCCAAGCTTGAACTCTTCTGT,0.444
4,TACAAAAATCAATACAACGAAG,-1.23
5,TTCTTATGCAGCTTGATGCCGC,-0.805
6,TTATGCAGCTTGATGCCGCCGC,-0.467
7,TTCATGTCTCTCAGCACCGGCT,-0.831
8,TTGTAGATCTTGCCCAGAGAGA,-1.34
9,TTTCCTAGAGTAATCACAGGAT,0.282
10,TTATCGCAGCAGATCTGCCCGG,-0.618
11,ATAAGGTCTTTCCACTTCGGGC,-1.59
